Results filed as inconclusive are left out. A call without a number means that no potency is given here. Calls of active or inactive are those of the source. Calls follow the shape of the dose curve; as a rule, active = well fitted inhibition curve with a large enough effect; inconclusive = small, poorly fitted or top-dose-only effect; inactive = flat fitted curve, though single readings scatter.
The molecules below were run on PAD (assay: qHTS profiling for inhibitors of Plasmodium falciparum proliferation (AID 504749; also: nearly all actives have a fitted effect of over 60% in size)). Conditions: P. falciparum in erythrocytes, SYBR Green DNA, 72 h; series mostly up to 28.7 µM.
How it was run: (§1)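 Fluorescence of SYBR Green-bound parasite DNA, read at 485/535 nm, served as the growth measure. Infected erythrocytes were cultured with compound 72 h; artemisinin (0.29 uM) and DMSO wells defined the normalization range.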
Potency is read from the fitted curve at half-maximal effect.

Question: Which Potency does the source give for `CO[C@H](C(=O)[C@@H](O)[C@@H](C)O)C1Cc2cc3cc(O[C@H]4C[C@@H](O[C@H]5C[C@@H](O)[C@H](O)[C@@H](C)O5)[C@@H](O)[C@@H](C)O4)c(C)c(O)c3c(O)c2C(=O)[C@H]1O[C@H]1C[C@@H](O[C@H]2C[C@@H](O[C@H]3C[C@](C)(O)[C@H](O)[C@@H](C)O3)[C@H](O)[C@@H](C)O2)[C@H](O)[C@@H](C)O1` (stereo not given in full) here?
Answer: Its Potency is 158 nM (active).

Question: How did the Potency turn out when `O=C(O)c1cc(O)c2c(c1)[O][Bi][O]2` was run?
Answer: The Potency was “inactive”.

Question: With `NC(=O)c1ncn(C2OC(CO)C(O)C2O)n1` (stereo not given) as the molecule, how does the Potency read?
Answer: The Potency was “inactive”.

Question: With `CC[N+](C)(C)Cc1ccccc1Br` as the molecule, how does the Potency read?
Answer: The Potency was “inactive”.

Question: `Nc1ncnc2c1ncn2[C@@H]1O[C@H](COP(=O)(O)OP(=O)(O)OP(=O)(O)O)[C@@H](O)[C@H]1O` was tested. Which Potency did it give?
Answer: The Potency was “inactive”.

Question: For `CCCCCCCCCCCCCCCC(=O)OCC(COC(=O)CCCCCCCCCCCCCCC)OC(=O)CCCCCCCCCCCCCCC`, which Potency is on record?
Answer: Its Potency is “inactive”.

Question: `CCCC(=O)O[C@]1(C(=O)CCl)[C@H](C)C[C@@H]2[C@H]3CCC4=CC(=O)C=C[C@]4(C)[C@@]3(F)C(=O)C[C@@]21C` was tested. Which Potency did it give?
Answer: Its Potency is 4470 nM (active).

Question: How did the Potency turn out when `CC(C)(C)C(=O)OCOC(=O)[C@@H]1N2C(=O)[C@@H](N=CN3CCCCCC3)[C@H]2SC1(C)C` was run?
Answer: Its Potency is “inactive”.

Question: `O=S(=O)(O)O` was tested. Which Potency did it give?
Answer: Its Potency is “inactive”.

Question: How did the Potency turn out when `Cc1ccccc1OCC(O)CNCCOc1ccc(C(N)=O)cc1` (stereo not given) was run?
Answer: The Potency was “inactive”.

Question: Which Potency does the source give for `CCCCC/C=C\C/C=C\CCCCCCCC(=O)O` here?
Answer: Its Potency is “inactive”.

Question: With `C[C@@H]1CCC2[C@@H](C)[C@@H](O)O[C@@H]3O[C@@]4(C)CC[C@@H]1[C@@]23OO4` (stereo not given in full) as the molecule, how does the Potency read?
Answer: Its Potency is 1.4 nM (active).

Question: With `Nc1c(N=Nc2ccc(-c3ccc(N=Nc4cc(S(=O)(=O)O)c5ccccc5c4N)cc3)cc2)cc(S(=O)(=O)O)c2ccccc12` as the molecule, how does the Potency read?
Answer: Its Potency is “inactive”.

Question: For `CC1(C)S[C@@H]2[C@H](NC(=O)[C@@H](NC(=O)N3CCNC3=O)c3ccccc3)C(=O)N2[C@H]1C(=O)O`, which Potency is on record?
Answer: The Potency was “inactive”.

Question: `COCC(=O)Nc1cc(Sc2ccccc2)ccc1N=C(NC(=O)OC)NC(=O)OC` was tested. Which Potency did it give?
Answer: The Potency was “inactive”.

Question: With `CC(O)CO` (stereo not given) as the molecule, how does the Potency read?
Answer: The Potency was “inactive”.

Question: How did the Potency turn out when `COC(=O)CCC(=O)CN` was run?
Answer: Its Potency is “inactive”.

Question: `CC1=C(/C=C/C(C)=C/C=C/C(C)=C/C=C/C=C(C)/C=C/C=C(C)/C=C/C2=C(C)CCCC2(C)C)C(C)(C)CCC1` was tested. Which Potency did it give?
Answer: Its Potency is “inactive”.

Question: For `CN=C(NC#N)Nc1ccc(C2=NNC(=O)C[C@@H]2C)cc1`, which Potency is on record?
Answer: Its Potency is “inactive”.

Question: Which Potency does the source give for `C[C@H]1C[C@H]2[C@@H]3CCC4=CC(=O)C=C[C@]4(C)[C@@]3(F)[C@@H](O)C[C@]2(C)[C@@]1(O)C(=O)CO` here?
Answer: The Potency was “inactive”.

Question: How did the Potency turn out when `O=C1C(=O)c2ncccc2-c2cccnc21` was run?
Answer: The Potency was 794 nM (active).

Question: `CCCCCCCCCCCCCC[n+]1ccc(C)cc1` was tested. Which Potency did it give?
Answer: Its Potency is 3550 nM (active).

Question: How did the Potency turn out when `COC(C(=O)C(O)C(C)O)C1Cc2cc3cc(OC4CC(OC5CC(O)C(O)C(C)O5)C(O)C(C)O4)c(C)c(O)c3c(O)c2C(=O)C1OC1CC(OC2CC(OC3CC(C)(O)C(O)C(C)O3)C(O)C(C)O2)C(O)C(C)O1` (stereo not given) was run?
Answer: The Potency was 224 nM (active).

Question: Which Potency does the source give for `CCCCCCC(O)C/C=C/CCCCCCCC(=O)O` (stereo not given) here?
Answer: The Potency was “inactive”.

Question: Which Potency does the source give for `CCCCCC(CC)COC(=O)CC(C(=O)OCC(CC)CCCC)S(=O)(=O)O` (stereo not given) here?
Answer: Its Potency is “inactive”.

Question: Which Potency does the source give for `C[C@]12CCC(=O)C=C1CC[C@@H]1[C@@H]2[C@@H](O)C[C@@]2(C)[C@H]1CC[C@]2(O)C(=O)COP(=O)(O)O` here?
Answer: Its Potency is “inactive”.

Question: `Cc1cc(C(=O)NNCc2ccccc2)no1` was tested. Which Potency did it give?
Answer: The Potency was “inactive”.

Question: Which Potency does the source give for `O=C(O)CCC(=O)C(=O)O` here?
Answer: The Potency was “inactive”.

Question: How did the Potency turn out when `CCCCCCCCCCCC[n+]1ccc2ccccc2c1` was run?
Answer: Its Potency is 2000 nM (active).

Question: How did the Potency turn out when `Cc1cn([C@H]2C[C@H](O)[C@@H](CO)O2)c(=O)[nH]c1=O` was run?
Answer: The Potency was “inactive”.

The molecules below were run on PC15 in the same assay as above. Conditions: P. falciparum in erythrocytes, SYBR Green DNA, 72 h; series mostly up to 28.7 µM.
How it was run: as §1

Question: How did the Potency turn out when `CO[C@H](C(=O)[C@@H](O)[C@@H](C)O)C1Cc2cc3cc(O[C@H]4C[C@@H](O[C@H]5C[C@@H](O)[C@H](O)[C@@H](C)O5)[C@@H](O)[C@@H](C)O4)c(C)c(O)c3c(O)c2C(=O)[C@H]1O[C@H]1C[C@@H](O[C@H]2C[C@@H](O[C@H]3C[C@](C)(O)[C@H](O)[C@@H](C)O3)[C@H](O)[C@@H](C)O2)[C@H](O)[C@@H](C)O1` (stereo not given in full) was run?
Answer: The Potency was 316 nM (active).

Question: For `O=C(O)c1cc(O)c2c(c1)[O][Bi][O]2`, which Potency is on record?
Answer: The Potency was “inactive”.

Question: `NC(=O)c1ncn(C2OC(CO)C(O)C2O)n1` (stereo not given) was tested. Which Potency did it give?
Answer: The Potency was “inactive”.

Question: How did the Potency turn out when `CC[N+](C)(C)Cc1ccccc1Br` was run?
Answer: Its Potency is “inactive”.

Question: `Nc1ncnc2c1ncn2[C@@H]1O[C@H](COP(=O)(O)OP(=O)(O)OP(=O)(O)O)[C@@H](O)[C@H]1O` was tested. Which Potency did it give?
Answer: The Potency was “inactive”.

Question: `CCCCCCCCCCCCCCCC(=O)OCC(COC(=O)CCCCCCCCCCCCCCC)OC(=O)CCCCCCCCCCCCCCC` was tested. Which Potency did it give?
Answer: The Potency was “inactive”.

Question: For `CCCC(=O)O[C@]1(C(=O)CCl)[C@H](C)C[C@@H]2[C@H]3CCC4=CC(=O)C=C[C@]4(C)[C@@]3(F)C(=O)C[C@@]21C`, which Potency is on record?
Answer: Its Potency is 3550 nM (active).

Question: `CC(C)(C)C(=O)OCOC(=O)[C@@H]1N2C(=O)[C@@H](N=CN3CCCCCC3)[C@H]2SC1(C)C` was tested. Which Potency did it give?
Answer: The Potency was “inactive”.

Question: Which Potency does the source give for `O=S(=O)(O)O` here?
Answer: The Potency was “inactive”.

Question: For `Cc1ccccc1OCC(O)CNCCOc1ccc(C(N)=O)cc1` (stereo not given), which Potency is on record?
Answer: Its Potency is “inactive”.

Question: Which Potency does the source give for `CCCCC/C=C\C/C=C\CCCCCCCC(=O)O` here?
Answer: Its Potency is “inactive”.

Question: How did the Potency turn out when `C[C@@H]1CCC2[C@@H](C)[C@@H](O)O[C@@H]3O[C@@]4(C)CC[C@@H]1[C@@]23OO4` (stereo not given in full) was run?
Answer: The Potency was 0.9 nM (active).

Question: How did the Potency turn out when `Nc1c(N=Nc2ccc(-c3ccc(N=Nc4cc(S(=O)(=O)O)c5ccccc5c4N)cc3)cc2)cc(S(=O)(=O)O)c2ccccc12` was run?
Answer: The Potency was “inactive”.

Question: With `CC1(C)S[C@@H]2[C@H](NC(=O)[C@@H](NC(=O)N3CCNC3=O)c3ccccc3)C(=O)N2[C@H]1C(=O)O` as the molecule, how does the Potency read?
Answer: The Potency was “inactive”.

Question: For `COCC(=O)Nc1cc(Sc2ccccc2)ccc1N=C(NC(=O)OC)NC(=O)OC`, which Potency is on record?
Answer: Its Potency is “inactive”.

Question: How did the Potency turn out when `CC(O)CO` (stereo not given) was run?
Answer: Its Potency is “inactive”.

Question: With `COC(=O)CCC(=O)CN` as the molecule, how does the Potency read?
Answer: The Potency was “inactive”.

Question: With `CC1=C(/C=C/C(C)=C/C=C/C(C)=C/C=C/C=C(C)/C=C/C=C(C)/C=C/C2=C(C)CCCC2(C)C)C(C)(C)CCC1` as the molecule, how does the Potency read?
Answer: The Potency was “inactive”.

Question: For `CN=C(NC#N)Nc1ccc(C2=NNC(=O)C[C@@H]2C)cc1`, which Potency is on record?
Answer: Its Potency is “inactive”.

Question: `C[C@H]1C[C@H]2[C@@H]3CCC4=CC(=O)C=C[C@]4(C)[C@@]3(F)[C@@H](O)C[C@]2(C)[C@@]1(O)C(=O)CO` was tested. Which Potency did it give?
Answer: The Potency was “inactive”.

Question: `O=C1C(=O)c2ncccc2-c2cccnc21` was tested. Which Potency did it give?
Answer: Its Potency is 891 nM (active).

Question: With `CCCCCCCCCCCCCC[n+]1ccc(C)cc1` as the molecule, how does the Potency read?
Answer: The Potency was 4470 nM (active).

Question: With `COC(C(=O)C(O)C(C)O)C1Cc2cc3cc(OC4CC(OC5CC(O)C(O)C(C)O5)C(O)C(C)O4)c(C)c(O)c3c(O)c2C(=O)C1OC1CC(OC2CC(OC3CC(C)(O)C(O)C(C)O3)C(O)C(C)O2)C(O)C(C)O1` (stereo not given) as the molecule, how does the Potency read?
Answer: Its Potency is 501 nM (active).

Question: How did the Potency turn out when `CCCCCCC(O)C/C=C/CCCCCCCC(=O)O` (stereo not given) was run?
Answer: The Potency was “inactive”.

Question: Which Potency does the source give for `CCCCCC(CC)COC(=O)CC(C(=O)OCC(CC)CCCC)S(=O)(=O)O` (stereo not given) here?
Answer: Its Potency is “inactive”.

Question: With `C[C@]12CCC(=O)C=C1CC[C@@H]1[C@@H]2[C@@H](O)C[C@@]2(C)[C@H]1CC[C@]2(O)C(=O)COP(=O)(O)O` as the molecule, how does the Potency read?
Answer: The Potency was “inactive”.

Question: `Cc1cc(C(=O)NNCc2ccccc2)no1` was tested. Which Potency did it give?
Answer: The Potency was “inactive”.

Question: With `O=C(O)CCC(=O)C(=O)O` as the molecule, how does the Potency read?
Answer: Its Potency is “inactive”.

Question: Which Potency does the source give for `CCCCCCCCCCCC[n+]1ccc2ccccc2c1` here?
Answer: Its Potency is 2240 nM (active).

Question: `Cc1cn([C@H]2C[C@H](O)[C@@H](CO)O2)c(=O)[nH]c1=O` was tested. Which Potency did it give?
Answer: The Potency was “inactive”.

— PubChem BioAssay (NCATS)
